According to PubChem BioAssay AID1159580 (chemical genetic matrix, 2015):
In all, about 5,500 compounds went through this assay and about 2,000 (36%) were called active. About 18% were inconclusive and are not listed. No stated cut-off is given here; in the data, active means normalized growth mostly below about 0.91 (no sharp cut-off); inconclusive means no clear call, values can overlap the other calls; inactive means mostly above about 0.92. This is one part of the list.

Assay: chemical genetic growth profiling, strain panel (AID 1159580);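 further: tested at 20 µM; growth read once vehicle control cultures reached saturation at 30 °C; 1 = growth at the plate median or of vehicle wells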
Conditions: growth OD

Measured: normalized growth

CC(=O)OCC(=O)[C@@]1(O)CCC2C3CCC4=CC(=O)C=CC4(C)C3[C@@H](O)C[C@@]21C (stereo partly drawn)
inactive: S. cerevisiae deletion strains, locus YKL009W, strain mrt4, stronger effect = lower value 1.07 | S. cerevisiae deletion strains, locus YKL068W, stronger effect = lower value 1.01 | S. cerevisiae deletion strains, locus YKL085W, strain MDH1 (second series), stronger effect = lower value 1.01 | S. cerevisiae deletion strains, locus YKL085W, strain MDH1, stronger effect = lower value 1.01 | S. cerevisiae deletion strains, locus YKL160W, strain elf1, stronger effect = lower value 0.973 | S. cerevisiae deletion strains, locus YKL190W, strain CNB1, stronger effect = lower value 1.02 | S. cerevisiae deletion strains, locus YKR001C, strain vps1, stronger effect = lower value 1.02 | S. cerevisiae deletion strains, locus YKR026C, strain gcn3, stronger effect = lower value 0.985 | S. cerevisiae deletion strains, locus YKR091W, strain srl3, stronger effect = lower value 1 | S. cerevisiae deletion strains, locus YLL001W, strain dnm1, stronger effect = lower value 0.953 | S. cerevisiae deletion strains, locus YLL026W, stronger effect = lower value 0.99 | S. cerevisiae deletion strains, locus YLL041C, strain sdh2, stronger effect = lower value 0.998 | S. cerevisiae deletion strains, locus YLR027C, strain aat2, stronger effect = lower value 0.991 | S. cerevisiae deletion strains, locus YLR039C, strain RIC1, stronger effect = lower value 1.04 | S. cerevisiae deletion strains, locus YLR058C, strain SHM2, stronger effect = lower value 0.998 | S. cerevisiae deletion strains, locus YLR102C, strain apc9, stronger effect = lower value 1.01 | S. cerevisiae deletion strains, locus YLR113W, strain HOG1, stronger effect = lower value 0.999 | S. cerevisiae deletion strains, locus YLR221C, strain rsa3, stronger effect = lower value 1.01 | S. cerevisiae deletion strains, locus YLR258W, strain gsy2, stronger effect = lower value 1 | S. cerevisiae deletion strains, locus YLR262C, strain YPT6 (second series), stronger effect = lower value 0.967 | S. cerevisiae deletion strains, locus YLR262C, strain YPT6, stronger effect = lower value 1.04 | S. cerevisiae deletion strains, locus YLR268W, strain sec22, stronger effect = lower value 1.03 | S. cerevisiae deletion strains, locus YLR320W, strain mms22, stronger effect = lower value 0.982 | S. cerevisiae deletion strains, locus YLR330W, strain CHS5, stronger effect = lower value 1.01 | S. cerevisiae deletion strains, locus YLR342W, strain FKS1 (second series), stronger effect = lower value 1.02 | S. cerevisiae deletion strains, locus YLR342W, strain FKS1, stronger effect = lower value 0.992 | S. cerevisiae deletion strains, locus YLR357W, strain rsc2, stronger effect = lower value 0.997 | S. cerevisiae deletion strains, locus YLR370C, strain arc18, stronger effect = lower value 0.984 | S. cerevisiae deletion strains, locus YLR371W, strain rom2, stronger effect = lower value 1.02 | S. cerevisiae deletion strains, locus YLR384C, strain iki3, stronger effect = lower value 0.973 | S. cerevisiae deletion strains, locus YLR418C, strain cdc73, stronger effect = lower value 1.02 | S. cerevisiae deletion strains, locus YML016C, strain PPZ1, stronger effect = lower value 1.01 | S. cerevisiae deletion strains, locus YML032C, strain rad52, stronger effect = lower value 1.03 | S. cerevisiae deletion strains, locus YML120C, strain ndi1, stronger effect = lower value 0.995 | S. cerevisiae deletion strains, locus YML124C, strain tub3, stronger effect = lower value 1.02 | S. cerevisiae deletion strains, locus YMR058W, strain fet3, stronger effect = lower value 0.992 | S. cerevisiae deletion strains, locus YMR078C, strain ctf18, stronger effect = lower value 1.01 | S. cerevisiae deletion strains, locus YMR125W, strain sto1, stronger effect = lower value 1 | S. cerevisiae deletion strains, locus YMR129W, stronger effect = lower value 0.993 | S. cerevisiae deletion strains, locus YMR205C, strain PFK2, stronger effect = lower value 0.99 | S. cerevisiae deletion strains, locus YMR223W, strain ubp8, stronger effect = lower value 1.02 | S. cerevisiae deletion strains, locus YMR231W, strain pep5, stronger effect = lower value 0.992 | S. cerevisiae deletion strains, locus YMR263W, strain SAP30, stronger effect = lower value 1 | S. cerevisiae deletion strains, locus YMR307W, strain GAS1, stronger effect = lower value 1.02 | S. cerevisiae deletion strains, locus YNL067W, strain RPL9B, stronger effect = lower value 1 | S. cerevisiae deletion strains, locus YNL071W, strain lat1, stronger effect = lower value 1.01 | S. cerevisiae deletion strains, locus YNL128W, strain TEP1, stronger effect = lower value 1.01 | S. cerevisiae deletion strains, locus YNL153C, strain GIM3, stronger effect = lower value 1 | S. cerevisiae deletion strains, locus YNL183C, strain NPR1, stronger effect = lower value 0.959 | S. cerevisiae deletion strains, locus YNL209W, strain ssb2, stronger effect = lower value 1 | S. cerevisiae deletion strains, locus YNL233W, strain BNI4, stronger effect = lower value 1.02 | S. cerevisiae deletion strains, locus YNL248C, strain rpa49, stronger effect = lower value 0.989 | S. cerevisiae deletion strains, locus YNL250W, strain rad50, stronger effect = lower value 1.01 | S. cerevisiae deletion strains, locus YNL271C, strain bni1, stronger effect = lower value 1.02 | S. cerevisiae deletion strains, locus YNL298W, strain CLA4, stronger effect = lower value 1.02 | S. cerevisiae deletion strains, locus YNL307C, strain MCK1, stronger effect = lower value 1.02 | S. cerevisiae deletion strains, locus YNL322C, strain KRE1 (second series), stronger effect = lower value 0.992 | S. cerevisiae deletion strains, locus YNR049C, strain mso1, stronger effect = lower value 0.997 | S. cerevisiae deletion strains, locus YNR052C, strain pop2, stronger effect = lower value 1.01 | S. cerevisiae deletion strains, locus YOL006C, strain TOP1, stronger effect = lower value 1.06 | S. cerevisiae deletion strains, locus YOL012C, strain htz1 0.982 | S. cerevisiae deletion strains, locus YOL147C, strain pex11, stronger effect = lower value 1.01 | S. cerevisiae deletion strains, locus YOR001W, strain rrp6, stronger effect = lower value 0.98 | S. cerevisiae deletion strains, locus YOR061W, strain CKA2, stronger effect = lower value 1.01 | S. cerevisiae deletion strains, locus YOR069W, strain VPS5, stronger effect = lower value 1 | S. cerevisiae deletion strains, locus YOR070C, strain gyp1, stronger effect = lower value 0.999 | S. cerevisiae deletion strains, locus YOR080W, strain dia2, stronger effect = lower value 0.984 | S. cerevisiae deletion strains, locus YOR083W, strain WHI5, stronger effect = lower value 0.965 | S. cerevisiae deletion strains, locus YOR106W, strain vam3, stronger effect = lower value 0.973 | S. cerevisiae deletion strains, locus YOR136W, strain idh2, stronger effect = lower value 1.02 | S. cerevisiae deletion strains, locus YOR144C, strain elg1, stronger effect = lower value 1.02 | S. cerevisiae deletion strains, locus YOR184W, strain ser1, stronger effect = lower value 1.01 | S. cerevisiae deletion strains, locus YOR231W, strain MKK1, stronger effect = lower value 0.999 | S. cerevisiae deletion strains, locus YOR265W, strain rbl2, stronger effect = lower value 1 | S. cerevisiae deletion strains, locus YOR270C, strain vph1, stronger effect = lower value 1.01 | S. cerevisiae deletion strains, locus YOR290C, strain snf2, stronger effect = lower value 1.01 | S. cerevisiae deletion strains, locus YOR316C, strain cot1, stronger effect = lower value 1.02 | S. cerevisiae deletion strains, locus YPL051W, strain arl3, stronger effect = lower value 0.986 | S. cerevisiae deletion strains, locus YPL078C, strain atp4, stronger effect = lower value 0.97 | S. cerevisiae deletion strains, locus YPL106C, strain sse1, stronger effect = lower value 1.01 | S. cerevisiae deletion strains, locus YPL240C, strain hsp82, stronger effect = lower value 0.98 | S. cerevisiae deletion strains, locus YPL256C, strain CLN2, stronger effect = lower value 0.96 | S. cerevisiae deletion strains, locus YPR119W, strain clb2, stronger effect = lower value 1.01 | S. cerevisiae deletion strains, locus YPR141C, strain kar3, stronger effect = lower value 1.02 | S. cerevisiae deletion strains, locus YPR163C, strain tif3, stronger effect = lower value 1.02 | S. cerevisiae deletion strains, locus YPR167C, strain met16, stronger effect = lower value 1.02 | S. cerevisiae deletion strains, strain wtn01, stronger effect = lower value 1.01 | S. cerevisiae strains, strain wild type, stronger effect = lower value 1
